{"source": "PubChem BioAssay (NCI)", "note": "About 83,000 compounds went through this panel and 20% of them were active in at least one assay; those are over-represented in the sample as a whole.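 Testing used 96-well plates and a 48-hour single-concentration exposure. Example: -40 means 40% of the starting cells died.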 Values without a mark were called inactive. The source made the active and inactive calls. The calls were made as follows: active = growth percent below 10; inactive = the rest.", "data": [{"tested_on": "HCT-15 colon", "test": "NCI-60 one-dose screen, 48 h (100 = growth as untreated, 0 = no growth, -100 = all killed)", "details": "10 µM unless noted", "values": [{"smiles": "COC(=O)/C(CCC=C(C)C)=C1\\[C@@H](OC(C)=O)C[C@@]2(C)[C@H]1C/C(=N/O)[C@H]1[C@@]3(C)CC/C(=N\\O)[C@@H](C)[C@@H]3CC[C@@]12C", "growth": "88.4%"}, {"smiles": "Nc1cccc(-c2ccc(COc3ccc(CC4SC(=O)NC4=O)cc3)cc2)c1", "note": "(stereo not given)", "growth": "34.3%"}, {"smiles": "CCOC(=O)c1cnn(CC(C)O)c1NC(=O)NCc1cccc(F)c1", "note": "(stereo not given)", "growth": "107%"}, {"smiles": "O=S(Nc1ccccc1)c1ccc(Cl)cc1", "note": "(stereo not given)", "growth": "109%"}, {"smiles": "CCOC(=O)C1=C(CC(O)c2ccc(OC)cc2OC)NC(=O)NC1c1ccccc1", "note": "(stereo not given)", "growth": "110%"}, {"smiles": "CCn1cc(C(=O)O)c(=O)c2cc(F)c(N3CCN(CC(=O)Nc4ccccc4)C(C)C3)c(F)c21", "note": "(stereo not given)", "growth": "101%"}, {"smiles": "CCN(CC)c1ccc(-c2cc(-c3cc(OC)c(OC)c(OC)c3)nc(N3CCC(O)CC3)c2C#N)cc1", "growth": "-36.7% (active)"}, {"smiles": "C=C(C)[C@@H]1CC[C@]2(C)[C@H](C=CC3=C4C[C@@](C)(CO)CC[C@]4(C)CC[C@]32C)[C@@]1(C)CCCN", "growth": "-82% (active)"}, {"smiles": "CS(=O)/C(C#N)=C\\C=C\\c1cccc(Cl)c1", "note": "(stereo not given)", "growth": "-6.41% (active)"}, {"smiles": "CC1=C(Cl)C(=O)c2cc(C)ccc2C1=O", "growth": "100%"}, {"smiles": "N#Cc1ccc(O)c(C2=NCC(c3ccc(-c4ccccc4)cc3)O2)c1", "note": "(stereo not given)", "growth": "24.6%"}, {"smiles": "CC[C@H](Nc1nc(N)nc(C)c1C#N)c1nc2cccc(CN(C)c3ncc(C(=O)NO)cn3)c2c(=O)n1-c1ccccc1", "growth": "42.8%"}, {"smiles": "Cc1nc2ccccc2c(/C=C/c2ccc(F)cc2)c1C(=O)/C=C/c1ccccc1", "growth": "-4.2% (active)"}, {"smiles": "O=C(CN1C(=O)S/C(=C\\C(Cl)=C\\c2ccccc2)C1=O)NC1CCS(=O)(=O)C1", "note": "(stereo not given)", "growth": "15.7%"}, {"smiles": "Nc1[nH]nc2nc(-c3ccccc3)n3c4ccccc4nc3c12", "growth": "101%"}, {"smiles": "CC(C)(C)OC(=O)CN1CCc2c(sc3ncnc(N4CCN(c5ccc(F)cc5)CC4)c23)C1", "growth": "96.6%"}, {"smiles": "N#Cc1nn(-c2cc(=O)[nH]c3ccc(Br)cc23)c(N)c1C#N", "growth": "99.3%"}, {"smiles": "O=c1oc2ccccc2cc1-c1nn(-c2ccccc2)cc1-c1nn[nH]n1", "growth": "100%"}, {"smiles": "COc1ccc(/C=N/NC(=O)Cn2c(-c3ccc(S(C)(=O)=O)cc3)nc3ccccc32)cc1", "growth": "98.8%"}, {"smiles": "CC(C)n1c2ccc(Br)cc2c2c3c(c4c5ccccc5ccc4c21)C(=O)NC3=O", "growth": "83.7%"}, {"smiles": "CCOC(=O)C1=C(c2ccccc2)N=C2N(c3ccccc3)N=C(C(C)=O)N2C1c1ccc(F)cc1", "note": "(stereo not given)", "growth": "90.8%"}, {"smiles": "COC1C(O)CC(OC2CC(OC3CC(O[C@@H]4C(=O)c5c(cc6cc(OC7CC(OC8CC(O)C(O)C(C)O8)C(O)C(C)O7)c(C)c(O)c6c5O)CC4[C@H](OC)[C@@H](O)C(C)=O)OC(C)C3O)OC(C)C2O)OC1C", "note": "(stereo not given in full)", "growth": "28%"}, {"smiles": "COC(=O)c1c2c(c(C)[n+]([O-])c1C)C(=O)C(NCc1ccccc1)=CC2=O", "growth": "5.71% (active)"}, {"smiles": "Oc1nc(NCc2ccccc2)sc1/C=C1\\C=Nc2ncccc21", "growth": "67.4%"}, {"smiles": "C=C1C(=O)O[C@H]2[C@H]1CC/C(COC(=O)/C=C\\C(=O)NCc1ccc(Cn3c(=O)sn(CCCCl)c3=O)cc1)=C\\CC[C@@]1(C)O[C@@H]21", "growth": "30.8%"}]}]}
